The source of these data is PubChem BioAssay.

Sequence of Concanavalin-A (Canavalia ensiformis) (P02866 whole entry, looked up): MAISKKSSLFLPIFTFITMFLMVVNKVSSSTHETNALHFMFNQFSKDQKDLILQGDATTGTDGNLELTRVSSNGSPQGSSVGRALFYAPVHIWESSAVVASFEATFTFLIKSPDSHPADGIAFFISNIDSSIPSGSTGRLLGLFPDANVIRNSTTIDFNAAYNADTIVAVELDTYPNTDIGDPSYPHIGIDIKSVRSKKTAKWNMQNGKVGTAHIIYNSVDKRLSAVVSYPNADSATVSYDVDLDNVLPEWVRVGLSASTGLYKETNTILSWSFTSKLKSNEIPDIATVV

In one experiment the test system is Chordin-like protein 2 (CHRDL2). The experiment is described as follows: compounds binding chordin-like 2 – biochemical, small-molecule microarray, 635 nm fluorescence, primary screen (AID 1126).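 Also: printed compound slides probed with Chrdl2 protein at 4 µg/mL for 1 h at 4 C; score merges 667 nm emission intensity with signal to noise over three replicate slides.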 The settings on record: fluorescence 635 nm, higher = more signal.
On to `O=C1O[C@H](c2ccccc2)[C@H](c2ccccc2)N2[C@H]1[C@@H](C(=O)NC[C@H](O)c1ccccc1)[C@]1(C(=O)Nc3ccc(C#CCCO)cc31)[C@H]2c1ccc(OCCO)cc1`, for which the composite z-score was -0.327.

For the molecule `CCC(CC)C(O)C1C=CC2C(=O)N(c3ccccc3)C(=O)C2N1Nc1ccc(C(C)C)cc1` (configuration not stated), the composite z-score is -0.0149.

Molecule `C=CCC(OC(C)=O)[C@@H]1[C@@H](N(Cc2cccc3ccccc23)C(=O)Cc2ccc(OC)cc2)c2cc(OCCCO)ccc2N1C(=O)c1ccc2ccccc2n1` (some centres not stated) displayed a composite z-score of 0.173.

Take `C=C(C)c1cc2c(c(CCCCCC)n1)[Si](C(C)C)(C(C)C)OC2`: the composite z-score was -1.41.

Take `COCCOC(=O)N1C(=O)[C@@]2(c3cc(C#CC4=CCCCC4)ccc31)[C@H](c1ccccc1OCCO)N1[C@H](c3ccccc3)[C@H](c3ccccc3)OC(=O)[C@H]1[C@@H]2C(=O)Nc1nc2ccccc2s1`: the composite z-score was 0.454.

On to `O=C1NC(=O)C2C1C=CC(C(O)c1cccc3ccccc13)N2Nc1ccc(Cl)cc1Cl` (configuration not stated), for which the composite z-score was -0.155.

As for `CN(C)C(=O)[C@@]1(Cc2ccccc2CN=[N+]=[N-])N=C(c2ccc(OCCCO)cc2)O[C@H]1c1ccccc1CN=[N+]=[N-]`, the composite z-score was -0.103.

Another experiment has as its target Concanavalin-A (Canavalia ensiformis) (UniProt P02866). The experiment is described as follows: compounds binding concanavalin A lectin – biochemical, small-molecule microarray, Alexa647 label, 635 nm, artefact control for SMM control protein annotation, primary screen (AID 1127).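 Also: z combines 667 nm emission intensity with signal-to-noise across three replicate slides.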 The settings on record: ConA-A647 binding fluorescence, higher = more signal.
The molecule `Cc1ccccc1C(O)C1C=CC2C(=O)N(C)C(=O)C2N1N(c1ccccc1)c1ccccc1` (configuration not stated) came in with a composite z-score of -0.752.

In turn, `COc1ccc([Si](C)(C)[C@@H]2[C@@H](CC(=O)N(CCO)Cc3ccccc3)O[C@]3(C(=O)N(Cc4cccc(N5C(=O)c6cccc7cccc5c67)c4)c4ccccc43)[C@H]2C)cc1` gave a composite z-score of 1.04.

Consider `C=C[C@@H](COC(C)=O)N(C(=O)OC(C)(C)C)S(=O)(=O)c1ccc(Br)cc1`, for which the composite z-score amounted to 1.12.

`C=C(COC)/C(=C/C[C@H](OC(C)=O)c1ccc(OCCO)cc1)c1cc(C(=O)OC)ccc1OC` showed a composite z-score of 0.519.

`Cc1ccc(S[C@]2(C(=O)NCC(F)(F)F)CC(=O)N(Cc3ccccc3C(F)(F)F)[C@@H]2c2ccc(CO)cc2I)cc1`: the composite z-score is -0.35.

With `COC(=O)[C@@]1(Cc2ccc(F)cc2)[C@H]2c3cc(C(=O)N4CCCC4)n(CCc4ccc(O)c(O)c4)c3C[C@H]2CN1C(=O)c1ccccc1`, the composite z-score was -0.697.

For the molecule `COCCOC(=O)N1C(=O)[C@@]2(c3cc(C#CCC(C(=O)OC)C(=O)OC)ccc31)[C@H](C(=O)N1CCc3cc(OC)c(OC)cc3C1)[C@H]1C(=O)O[C@H](c3ccccc3)[C@H](c3ccccc3)N1[C@@H]2c1ccc(OCCO)cc1`, the composite z-score came to 1.11.

Regarding `COc1ccc(CCN2C(=O)[C@@]3(Cc4ccccc42)c2ccccc2C(=O)N(Cc2ccccc2OC)[C@H]3c2ccc(CO)cc2)cc1`, the composite z-score is -0.516.

Take `CN(C)CCCNC(=O)[C@@]1(c2ccc([N+](=O)[O-])cc2)CC(=O)N(CC23CC4CC(CC(C4)C2)C3)[C@@H]1c1ccc(CO)cc1I`: the composite z-score was determined as 1.14.

Consider `CCCC[C@@H]1C[C@H]1[C@@H](NC(=O)c1cccs1)c1ccc(C(F)(F)F)cc1`, for which the composite z-score was -0.162.

Turning to `COC(=O)C1=CC(CCCO)=CC(C2CC2)N(C)C=C1C(=O)OC` (configuration not stated), the composite z-score is 0.0472.

In the case of `CC(=O)c1ccc(C(O)C2C=CC3C(=O)N(c4ccccc4)C(=O)C3N2Nc2ccc(C#N)cc2)cc1` (configuration not stated), the composite z-score was 1.13.

`COCCOC(=O)N1C(=O)[C@@]2(c3cc(C#CC4=CCCCC4)ccc31)[C@H](c1ccc(OCCO)cc1)N1[C@H](c3ccccc3)[C@H](c3ccccc3)OC(=O)[C@H]1[C@@H]2C(=O)NC[C@H](O)c1ccccc1`: the composite z-score turned out to be 1.12.

On to `CCCC[C@@H]1C[C@H]1[C@@H](NC(=O)Cc1ccccc1)c1ccc(-c2ccccc2)cc1`, for which the composite z-score was 0.453.

Molecule `CCCCN1CC=CC23O[C@@H]4/C=C\CCC(C)OC(=O)C4[C@H]2C(=O)N(C(CO)C(C)C)[C@@H]3C1=O` (some centres not stated) returned a composite z-score of -0.409.

In turn, `CO[C@H]1O[C@H](CO)[C@@H](OC(=O)Nc2ccccc2-c2ccccc2)[C@H](OC(=O)Nc2ccc3c(c2)OCO3)[C@H]1OC(=O)Nc1ccc2c(c1)OCO2` yielded a composite z-score of 1.06.

`C=CCN1C(=O)[C@@]2(O[C@@H](CCn3cc([C@H](O)c4ccccc4)nn3)[C@H]([Si](C)(C)c3ccc(OC)cc3)[C@H]2C)c2cc(N3CCC3=O)ccc21` came in with a composite z-score of 0.0967.

In turn, `C=CCN1C(=O)[C@@]2(CCS(=O)(=O)c3ccccc3)N=C(c3ccc(OCCCO)cc3)O[C@H]2c2ccccc21` yielded a composite z-score of 1.12.

Molecule `COC(=O)CCCCCCC(=O)Nc1ccc(NC(=O)CCCC[P+](c2ccccc2)(c2ccccc2)c2ccccc2)cc1` came in with a composite z-score of 0.0666.

In turn, `CC(CO)N1C(=O)[C@@H]2[C@H]3C(=O)OCC=C[C@H]3OC23C=CCN(C(C)(C)C)C(=O)[C@@H]13` (some centres not stated) came in with a composite z-score of 0.251.

`[N-]=[N+]=Nc1ccccc1[C@@H]1OC(c2ccc(OCCCO)cc2)=N[C@]1(Cc1ccccc1)C(=O)NCC(O)CO` (some centres not stated) had a composite z-score of 0.468.

`CC1CC/C=C\[C@H]2OC34C=CCN(c5ccc(Cl)cc5)C(=O)[C@H]3N(CCCCCO)C(=O)[C@]4(C)C2C(=O)O1` (some centres not stated) came in with a composite z-score of -1.03.

Regarding `C=CCC(OC(C)=O)[C@@H]1[C@@H](N(Cc2cccc3ccccc23)C(=O)c2cccc3ccccc23)c2cc(OCCCO)ccc2N1C(=O)c1ccc(-c2ccccc2)cc1` (some centres not stated), the composite z-score was -0.132.

With `CN1C(=O)C2C=CC(C(O)c3ccccn3)N(N(c3ccccc3)c3ccccc3)C2C1=O` (configuration not stated), the composite z-score is 0.291.

`CC(C)(C)N1CC=CC23O[C@@H]4C=CCCOC(=O)C4[C@H]2C(=O)N(CCO)[C@@H]3C1=O` (some centres not stated) gave a composite z-score of -1.39.

Take `Cc1ccc(S[C@]2(C(=O)NCCCN(C)C)CC(=O)N(C3CCCCC3)[C@@H]2c2ccc(CO)cc2)cc1`: the composite z-score was -0.957.

With `CCOc1cc(C(O)C2C=CC3C(=O)N(c4ccccc4)C(=O)C3N2Nc2ccc(C#N)cc2)ccc1O` (configuration not stated), the composite z-score was determined as 1.03.

Take `COCCOC(=O)N1C(=O)[C@@]2(c3cc(C#Cc4ccc(OC)cc4)ccc31)[C@H](C(=O)Nc1nc3ccccc3s1)[C@H]1C(=O)O[C@H](c3ccccc3)[C@H](c3ccccc3)N1[C@@H]2c1ccc(OCCO)cc1`: the composite z-score is 1.16.

In turn, `O=C1O[C@H](c2ccccc2)[C@H](c2ccccc2)N2[C@H]1[C@@H](C(=O)NC[C@H](O)c1ccccc1)[C@]1(C(=O)Nc3ccc(C#CCCO)cc31)[C@H]2c1ccc(OCCO)cc1` registered a composite z-score of 1.08.

`CCC(CC)C(O)C1C=CC2C(=O)N(c3ccccc3)C(=O)C2N1Nc1ccc(C(C)C)cc1` (configuration not stated) registered a composite z-score of 0.922.

Consider `C=CCC(OC(C)=O)[C@@H]1[C@@H](N(Cc2cccc3ccccc23)C(=O)Cc2ccc(OC)cc2)c2cc(OCCCO)ccc2N1C(=O)c1ccc2ccccc2n1` (some centres not stated), for which the composite z-score is -0.212.

The molecule `C=C(C)c1cc2c(c(CCCCCC)n1)[Si](C(C)C)(C(C)C)OC2` came in with a composite z-score of -0.277.

`COCCOC(=O)N1C(=O)[C@@]2(c3cc(C#CC4=CCCCC4)ccc31)[C@H](c1ccccc1OCCO)N1[C@H](c3ccccc3)[C@H](c3ccccc3)OC(=O)[C@H]1[C@@H]2C(=O)Nc1nc2ccccc2s1` returned a composite z-score of 1.15.

As to `O=C1NC(=O)C2C1C=CC(C(O)c1cccc3ccccc13)N2Nc1ccc(Cl)cc1Cl` (configuration not stated), the composite z-score is 1.07.

Take `CN(C)C(=O)[C@@]1(Cc2ccccc2CN=[N+]=[N-])N=C(c2ccc(OCCCO)cc2)O[C@H]1c1ccccc1CN=[N+]=[N-]`: the composite z-score was 1.07.
